Data on 43 molecules can be found in PubChem BioAssay AID1362 (SRMLSC, 2008).

The campaign covered roughly 190,000 compounds. About 4,000 (2.1%) were called active. Rule as the data show it: active = inhibition above about 58%; inactive = the rest, inconclusive results apart; tested in S. cerevisiae. Only a selection was taken, and actives are over-represented in it overall.

This assay in a line: growth inhibition of WT strain, primary screen, mitochondrial fusion inhibitor project, WT and mutant strains, chemical genetic (AID 1362). The settings on record: mitochondrial fusion phenotypic screen, at 10 µM.
[1] abbreviates: WT strain, growth inhibition, stronger effect = higher value.

For the molecule `COc1ccc(OC)c(C(=O)c2coc3ccc(OC)cc23)c1`, the inhibition was 80.9% (active) under setting [1] and 15.4% (mutant strain inhibition).

`c1ccc(-c2cc3c(NCC4COc5ccccc5O4)ncnc3s2)cc1` (stereo unspecified): the inhibition by setting is: under setting [1], 82% (active); (mutant strain inhibition) 45.9%.

Turning to `CCN=C1SC(CC(=O)Nc2ccc(C)cc2)C(=O)N1CC` (stereo unspecified), the inhibition by setting is: under setting [1], -14.8% (inactive); (mutant strain inhibition) 6.26%.

Consider `O=C(NCc1ccccc1Cl)C1CCCO1` (stereo unspecified), for which the inhibition is -11.3% (inactive) under setting [1] and 7.12% (mutant strain inhibition).

With `Cc1nn(-c2ccc([N+](=O)[O-])cc2)c(N)c1-c1ccccc1`, the inhibition under setting [1] was 6.29% (inactive) and the inhibition (mutant strain inhibition) was -26%.

For the molecule `O=C(c1cccnc1)N(c1cc2sc(=O)oc2c2ccccc12)S(=O)(=O)c1ccccc1`, the inhibition was 69% (active) under setting [1] and 25.4% (mutant strain inhibition).

Regarding `O=C(O)CC/C(=N\NC(=O)c1ccc(F)cc1)c1ccc(Br)cc1`, the inhibition by setting is: under setting [1], -0.54% (inactive); (mutant strain inhibition) 7.09%.

As for `COc1ccccc1CC(=O)Nc1ccc([N+](=O)[O-])cc1OC`, the inhibition under setting [1] was -6.53% (inactive) and the inhibition (mutant strain inhibition) was -1.24%.

For the molecule `CN1C2CCC1/C(=C\c1ccccc1Cl)C(=O)/C2=C\c1ccccc1Cl`, the inhibition by setting is: under setting [1], 60.7% (active); (mutant strain inhibition) 32.3%.

In the case of `Cc1ccc(-c2csc(NC(=O)c3cnccn3)n2)cc1C`, the inhibition runs as follows: under setting [1], -10.3% (inactive); (mutant strain inhibition) 14.6%.

With `CC1CC(=S)Nc2ccccc2N1Cc1ccccc1` (stereo unspecified), the inhibition is 65.9% (active) under setting [1] and 26.3% (mutant strain inhibition).

Consider `CCc1nc(C)ccc1OCC(=O)N(CC)CC`, for which the inhibition by setting is: under setting [1], -20.5% (inactive); (mutant strain inhibition) -10.4%.

As for `CN(c1cccc(NC(=O)Nc2ccc(Cl)cc2)c1)S(C)(=O)=O`, the inhibition by setting is: under setting [1], 96.2% (active); (mutant strain inhibition) -6.73%.

As for `CSc1cccc(NC(=S)N(C(C)C)C(C)c2ccccn2)c1` (stereo unspecified), the inhibition runs as follows: under setting [1], 31.2% (inactive); (mutant strain inhibition) 20.5%.

As to `CC1(c2ccccc2)CC(C)(C)N(C(=O)c2cc([N+](=O)[O-])cc([N+](=O)[O-])c2)c2ccccc21` (stereo unspecified), the inhibition runs as follows: under setting [1], 57% (inactive); (mutant strain inhibition) 35.9%.

Regarding `Cn1nnnc1SCC(=O)NNC(=O)c1ccc(Br)cc1`, the inhibition was -19.9% (inactive) under setting [1] and 0.05% (mutant strain inhibition).

On to `CSCCC(=O)N1CCCC(CNC(=O)c2ccccc2Cl)C1` (stereo unspecified), for which the inhibition is, setting by setting: under setting [1], 0.33% (inactive); (mutant strain inhibition) -1.81%.

With `CCCCCCCC1(C)NC(=O)N(CC(=O)Nc2cc(C)on2)C1=O` (stereo unspecified), the inhibition runs as follows: under setting [1], 3.19% (inactive); (mutant strain inhibition) -21%.

As to `COc1ccc2c(c1)CCc1c(C(=O)Nc3c(C)n(C)n(-c4ccccc4)c3=O)noc1-2`, the inhibition reads like this: under setting [1], -9.3% (inactive); (mutant strain inhibition) -13%.

Regarding `COn1c(-c2ccc(Cl)cc2Cl)nc2ncccc21`, the inhibition under setting [1] is 6.69% (inactive) and the inhibition (mutant strain inhibition) was determined as 2.12%.

For the molecule `Cc1ccc(Cl)cc1NC(=S)N(CCN(C)C)Cc1cccs1`, the inhibition reads like this: under setting [1], 3.98% (inactive); (mutant strain inhibition) 13.3%.

On to `CC(c1ccco1)N(C(=O)COc1ccccc1[N+](=O)[O-])c1ccccn1` (stereo unspecified), for which the inhibition under setting [1] was 70.6% (active) and the inhibition (mutant strain inhibition) came out at 2.58%.

As to `Cc1cc(-c2csc(N)n2)c(C)n1Cc1ccccc1`, the inhibition by setting is: under setting [1], 12% (inactive); (mutant strain inhibition) 5.79%.

On to `CC(C)(C)Oc1ncc(Br)c(OC(C)(C)C)n1`, for which the inhibition is 18.5% (inactive) under setting [1] and 15.1% (mutant strain inhibition).

On to `O=C(CCCN1C(=O)/C(=C/c2ccco2)SC1=S)Nc1ccccc1`, for which the inhibition was 1.95% (inactive) under setting [1] and -17.3% (mutant strain inhibition).

As for `O=C1c2ccccc2NC(c2ccccn2)N1NS(=O)(=O)c1ccccc1` (stereo unspecified), the inhibition was -4.85% (inactive) under setting [1] and -14.2% (mutant strain inhibition).

Consider `Cc1cc(OCCOc2cccc3cccnc23)c(C)cc1Cl`, for which the inhibition runs as follows: under setting [1], 14.6% (inactive); (mutant strain inhibition) 20.4%.

As for `O=C(Nc1ccc(F)cc1)N1CCCC(c2nc3c(nnn3Cc3ccccc3Cl)c(=O)[nH]2)C1` (stereo unspecified), the inhibition was -0.5% (inactive) under setting [1] and 17.4% (mutant strain inhibition).

With `Cc1ccc(-c2csc(NNC(=O)c3ccccc3)n2)cc1`, the inhibition runs as follows: under setting [1], 9.24% (inactive); (mutant strain inhibition) 14%.

Turning to `CC(=O)c1ccc(N2CCN(CC(=O)Nc3ccccc3N3CCOCC3)CC2)cc1`, the inhibition is, setting by setting: under setting [1], -16% (inactive); (mutant strain inhibition) 4.64%.

Take `Cc1cc(C)cc(NC(=S)NCCc2c[nH]c3ccccc23)c1`: the inhibition by setting is: under setting [1], 70.2% (active); (mutant strain inhibition) 27.3%.

Turning to `O=C(O)CCC(=O)NCc1ccc2[nH]c3c(c2c1)CCCC3`, the inhibition under setting [1] was 16.4% (inactive) and the inhibition (mutant strain inhibition) was 10.2%.

Consider `COc1ccc(C2CC(c3cccs3)=NN2c2ccc(F)cc2)cc1OC` (stereo unspecified), for which the inhibition under setting [1] was 30.3% (inactive) and the inhibition (mutant strain inhibition) is 11.7%.

Turning to `Cc1cccc(NC(=S)Nc2ccc(Cl)c(Cl)c2)c1`, the inhibition is 83% (active) under setting [1] and 83% (mutant strain inhibition).

Turning to `CCOCCCn1c(NN)nc2ccccc2c1=O`, the inhibition runs as follows: under setting [1], 4.28% (inactive); (mutant strain inhibition) 1.61%.

For the molecule `CCCCCC(=O)Nc1ccc(C(=O)N/N=C/c2ccc([N+](=O)[O-])cc2)cc1`, the inhibition reads like this: under setting [1], -17% (inactive); (mutant strain inhibition) 15.9%.

Consider `O=C(Nc1ccccc1)/C(=C/c1ccc([N+](=O)[O-])cc1)NC(=O)c1ccccc1`, for which the inhibition under setting [1] was -0.76% (inactive) and the inhibition (mutant strain inhibition) was -8.51%.

`CCn1c(SCC(=O)c2ccc3ccccc3c2)nnc1-c1cccs1`: the inhibition by setting is: under setting [1], 16.5% (inactive); (mutant strain inhibition) -6.78%.

Consider `CN(c1ccccc1)S(=O)(=O)c1cc(C(=O)OCC(=O)N2CCN(C(=O)c3ccco3)CC2)ccc1Cl`, for which the inhibition under setting [1] was -22.5% (inactive) and the inhibition (mutant strain inhibition) was 9.01%.

With `COc1ccc(OC)c(C(=O)c2ccc(C(=O)N3CCN(Cc4csc(C)n4)CC3)cc2)c1`, the inhibition runs as follows: under setting [1], -23% (inactive); (mutant strain inhibition) 5.3%.

As to `Cc1ccc(-c2nnn(CC(=O)N(Cc3ccco3)C(C(=O)NC(C)(C)C)c3ccncc3)n2)o1` (stereo unspecified), the inhibition is -1.04% (inactive) under setting [1] and -4.44% (mutant strain inhibition).

On to `COc1ccc(C2CC(=O)Nc3sc(=N)c4c(N)c(C#N)c(N)nc4c32)cc1OC` (stereo unspecified), for which the inhibition under setting [1] is -16.8% (inactive) and the inhibition (mutant strain inhibition) is -4.44%.

Regarding `C/C(=C\c1ccco1)CN1CCC(N2CCC(C(=O)N3CCOCC3)CC2)CC1`, the inhibition runs as follows: under setting [1], -2.61% (inactive); (mutant strain inhibition) 2.35%.

The term inhibition denotes the drop in the measured response relative to a control, in per cent.
